Several values for one entry are separate records, joined by “and”; a condition that tells them apart may be missing. Equal entries are not always repeated. Results filed as inconclusive are left out. Where a call stands in place of a potency, no number is given. Activity calls are given as the source filed them. Calls come from the whole dose curve; as a rule, active = well fitted cell-killing curve with a large enough effect in the repeat runs; inconclusive = weak or mixed curves, or effect the other way; inactive = flat fitted curve, though single readings scatter.
Test: qHTS assay to identify small molecule antagonists of the androgen receptor (AR) signaling pathway using the MDA cell line - cell viability counter screen (AID 743041; note: nearly all actives have a fitted effect of over 45% in size)
Details: MDA-kb2 viability, CellTiter-Fluor, 16 h, cells co-treated with R1881 androgen agonist; series mostly up to 70.3 µM
Text: National Center for Advancing Translational Sciences [NCATS]
NIH Chemical Genomics Center [NCGC]
U.S. Environmental Protection Agency [EPA]
National Institutes of Environmental Health Sciences [NIEHS]
National Toxicology Program [NTP]
U.S. Food and Drug Administration [FDA]
Androgen receptor (AR), a nuclear hormone receptor, plays a critical role in AR-dependent prostate cancer and other androgen related diseases. Endocrine disrupting chemicals (EDCs) and their interactions with steroid hormone receptors like AR may cause disruption of normal endocrine function as well as interfere with metabolic homeostasis, reproduction, developmental and behavioral functions. To identify the compounds that inhibit AR signaling, MDA-kb2 AR-luc cell line (from ATCC, deposited by Wilson et al.) was used to screen the Tox21 10K compound library. MDA-kb2 AR-luc cell line is human breast carcinoma cell line that was stably transfected with a luciferase reporter gene under control of the MMTV promoter containing response elements for both androgen receptor (AR) and glucocorticoid receptor (GR). The cytotoxicity of the Tox21 compound library against the MDA-kb2 AR-luc cell line was tested in parallel by measuring the cell viability using CellTiter-Fluor assay (Promega, Madison, WI) in the same wells.
Tox21 Assay Protocol Summary:
MDA-kb2 AR-luc cells were dispensed at 3,000 cells/4 uL/well of culture medium into white wall/solid-bottom 1536-well plates using a Multidrop Combi (ThermoFisher Scientific, Waltham, MA) dispenser. After the assay plates were incubated at a 37C and 0% CO2 for 5 hr, 23 nL of compounds dissolved in DMSO, positive controls or DMSO only was transferred to the assay plate by a Pintool station (Kalypsys, San Diego, CA), followed by addition of 1 uL of agonist (R1881) in culture medium using a Bioraptr Flying Reagent Dispenser (FRD) workstation (Beckman Coulter, Indianapolis, IN, USA). The plates were incubated at a 37C and 0% CO2 for 16 h. After 15.5 h incubation, 1uL of CellTiter-Fluor reagent (Promega) was added using a Bioraptr FRD to each plate for measuring cytotoxicity. The fluorescence intensity was quantified on a ViewLux plate reader (PerkinElmer, Shelton, CT) following 30 min incubation at 37C and 0% CO2.
For `CC(C)CCCC(=O)O`, the Potency was “inactive”. For `Cc1cc(C(=C2C=CC(=Nc3ccc(S(=O)(=O)O)cc3S(=O)(=O)O)C=C2)c2ccc(Nc3ccc(S(=O)(=O)O)cc3)cc2)ccc1N`, the Potency was “inactive”. In the case of `CC(C)c1nnc2ccc(-c3ocnc3-c3cc(F)ccc3F)cn12`, the Potency is reported as “inactive”. In the case of `Cc1nccn1-c1ccc(Sc2cccc(C3(C(N)=O)CCOCC3)c2)cc1`, the Potency is reported as 15.4 µM (active). With `CC(C)(C)C(=O)O` the Potency was “inactive”. For `O=C1NCCN1`, the Potency was “inactive”. In the case of `Cc1nc2ccccc2s1`, the Potency is reported as “inactive”. For `CCCC(=O)O[C@]1(C(=O)COC(=O)CC)CC[C@H]2[C@@H]3CCC4=CC(=O)CC[C@]4(C)[C@H]3[C@@H](O)C[C@@]21C`, the Potency was “inactive”. For `CC1CC(=O)NN=C1c1ccc(NCC(C)(C)NCC(O)COc2cc(Cl)ccc2C#N)cc1` (stereo not given), the Potency was “inactive”. For `O=C(O)c1ccc(CO)o1`, the Potency was “inactive”. In the case of `C=C(C)C(=O)OCCOC(=O)CC(C)=O`, the Potency is reported as “inactive”. With `CCCCCCCCSCCO` the Potency was “inactive”. With `Cc1cnc(C)c(C)n1` the Potency was “inactive”. With `O=C(CCCCCCCCC#CI)Oc1ccccc1` the Potency was “inactive”. With `Cc1cc(S(=O)(=O)O)ccc1N=Nc1c(O)ccc2ccccc12` the Potency was 30.6 µM (active). In the case of `Cc1cc2nc3ccc(=[N+](C)C)cc-3sc2cc1N`, the Potency is reported as 8.41 µM (active). With `O=C(CCCN1CCN(c2ccc(F)cc2)CC1)NC1c2ccccc2CSc2ccccc21` (stereo not given) the Potency was “inactive”. In the case of `CCOC(=O)C(C)Oc1ccc(Oc2nc3ccc(Cl)cc3o2)cc1` (stereo not given), the Potency is reported as “inactive”. In the case of `CCOC(=O)CC(=O)C(=O)OCC`, the Potency is reported as “inactive”. With `CCNC(=O)N1CCN(CCCC(c2ccc(F)cc2)c2ccc(F)cc2)CC1` the Potency was 26.6 µM (active). In the case of `CC(N)CN` (stereo not given), the Potency is reported as “inactive”. In the case of `c1cnc2c(n1)CCCC2`, the Potency is reported as “inactive”. With `COc1cc2[nH]c(=O)[nH]c(=O)c2cc1OC` the Potency was “inactive”. For `Cc1ccc(S)cc1`, the Potency was “inactive”. For `CCn1cc(C(=O)O)c(=O)c2cc(F)c(N3CCNCC3)nc21`, the Potency was “inactive”. With `Cc1cc(O)c2c(O)c3c(O)cccc3cc2c1` the Potency was “inactive”. With `CCN(Cc1cccc(S(=O)(=O)O)c1)c1ccc(C(=C2C=CC(=[N+](CC)Cc3cccc(S(=O)(=O)[O-])c3)C=C2)c2ccccc2)cc1` the Potency was “inactive”. For `CC(C)(C)CC(C)(C)c1ccc(OCCO)cc1`, the Potency was 27.8 µM (active) and 48.3 µM (active). For `C[C@@H]1C[C@H]2[C@@H]3CCC4=CC(=O)C=C[C@]4(C)[C@@]3(F)[C@@H](O)C[C@]2(C)[C@@]1(O)C(=O)CO`, the Potency was “inactive”. In the case of `Nc1ccc(S(=O)(=O)O)c(N)c1`, the Potency is reported as “inactive”. In the case of `CC(C)CCCCCOC(=O)CCCCC(=O)OCCCCCC(C)C`, the Potency is reported as “inactive”. For `COc1ccc(CCC(=O)c2c(O)cc(O[C@@H]3O[C@H](CO)[C@@H](O)[C@H](O)[C@H]3O[C@@H]3O[C@@H](C)[C@H](O)[C@@H](O)[C@H]3O)cc2O)cc1O`, the Potency was “inactive”. For `CO[Si](C)(OC)OC`, the Potency was “inactive”. For `NCC1CCCC(CN)C1` (stereo not given), the Potency was “inactive”. In the case of `CC(C)C(OC(=O)c1ccccc1)C(C)(C)COC(=O)c1ccccc1` (stereo not given), the Potency is reported as “inactive”. For `CO[C@H]1C=CO[C@@]2(C)Oc3c(C)c(O)c4c(O)c(c5c(c4c3C2=O)=NC2(CCN(CC(C)C)CC2)N=5)NC(=O)/C(C)=C\C=C/[C@H](C)[C@H](O)[C@@H](C)[C@@H](O)[C@@H](C)[C@H](OC(C)=O)[C@@H]1C`, the Potency was “inactive”. For `CNC(=O)N(c1ccccc1)c1ccccc1`, the Potency was “inactive”. In the case of `CCCC1C(CC)=CC(CC)=CN1c1ccccc1` (stereo not given), the Potency is reported as 54.5 µM (active). For `CCC(=O)Oc1ccc(/C(CC)=C(\CC)c2ccc(OC(=O)CC)cc2)cc1`, the Potency was “inactive”. With `O=C(O)C(Cc1cc(I)c(O)c(I)c1)c1ccccc1` (stereo not given) the Potency was “inactive”.
Potency is the fitted concentration of half-maximal effect.
